The values below come from PubChem BioAssay (Tox21).

Inconclusive results are not listed. A call without a number means that no potency is given here. The source made the active and inactive calls. Calls follow the shape of the full dose curve.
Potency is read from the fitted curve at half-maximal effect.

5-hydroxytryptamine receptor 2A (Homo sapiens), sequence (P28223 whole entry, looked up): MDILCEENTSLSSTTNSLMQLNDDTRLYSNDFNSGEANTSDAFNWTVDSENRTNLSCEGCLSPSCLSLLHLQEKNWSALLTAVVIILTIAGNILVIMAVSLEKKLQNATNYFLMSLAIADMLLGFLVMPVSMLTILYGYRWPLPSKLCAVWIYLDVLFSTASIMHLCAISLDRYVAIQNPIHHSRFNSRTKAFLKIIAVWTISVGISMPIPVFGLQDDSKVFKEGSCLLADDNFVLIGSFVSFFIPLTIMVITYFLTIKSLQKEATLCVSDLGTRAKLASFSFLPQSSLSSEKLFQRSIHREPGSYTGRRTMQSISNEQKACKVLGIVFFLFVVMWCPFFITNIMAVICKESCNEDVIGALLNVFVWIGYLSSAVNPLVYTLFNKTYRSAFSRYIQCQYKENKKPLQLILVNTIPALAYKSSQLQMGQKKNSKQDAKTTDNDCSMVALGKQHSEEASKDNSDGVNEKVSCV

This assay has as its target 5-hydroxytryptamine receptor 2A (Homo sapiens) (UniProt P28223). The assay is described as follows: 5-hydroxytryptamine receptor 2A (HTR2A) small molecule antagonists, cell-based qHTS assay (AID 1963586). Also: nearly all actives have a fitted effect of over 45% in size. To be noted: HTR2A-CHO cells, DOI-induced calcium flux, fluorescence; series mostly up to 61.5 µM. The source says: National Center for Advancing Translational Sciences [NCATS]
Division of Preclinical Innovation [DPI]
U.S. Environmental Protection Agency [EPA]
National Institutes of Environmental Health Sciences [NIEHS]
National Toxicology Program [NTP]
U.S. Food and Drug Administration [FDA]
The HTR2A receptor is a subtype of the 5-HT2 receptor that belongs to the serotonin receptor family and is a G protein-coupled receptor (GPCR). The HTR2A-CHO cell line stably expressing human 5-hydroxytryptamine receptor 2A (HTR2A) can be used for screening antagonists of interactions between 5-HT2 and its ligands. The HTR2A-CHO calcium flux assay is a homogeneous fluorescence-based assay for detecting the intracellular calcium level using FDSS kinetic plate reader system.
Tox21 Assay Protocol Summary:
HTR2A-CHO cells were dispensed at 2000 cells/3uL/well in 1536-well black-clear bottom plates using a Multidrop Dispenser. After the assay plates were incubated at a 37 C/5% CO2 incubator for 18 h, 3 uL of Dye Loading Buffer was transferred to the assay plate by a Flying Reagent Dispenser. The assay plates were incubated at 37 C for 1h. For antagonist mode, 23 nL of compounds dissolved in DMSO, positive controls or DMSO only was transferred to the assay plate by a pin tool. After 5 min incubation at room temperature, 1.5 uL of 4-Iodo-2,5-dimethoxy-alpha-methylbenzeneethanamine hydrochloride (DOI) at 4nM was added to each well. The fluorescence intensity in the plates was measured using FDSS 7000EX kinetic plate reader for 3 min at 1 sec intervals.
Take `CCOC(C(=O)OCCN(C)C)(c1ccccc1)c1ccccc1`: the Potency entry was “inactive”.

For `COP(N)(=S)OC`, the Potency entry was “inactive”. In the case of `CC(C)(C)N(NC(=O)c1ccc(Cl)cc1)C(=O)c1ccccc1`, the Potency entry was “inactive”. For `Oc1ccc2c3c1O[C@H]1[C@@H](O)C=C[C@H]4[C@@H](C2)NCC[C@@]341`, the Potency entry is “inactive”.

As to `CC[C@H]1C[C@@H]2C[C@H]3c4[nH]c5ccc(OC)cc5c4CCN(C2)[C@@H]13`, the Potency was 293 nM (active).

Consider `CN1CCC(O)(c2ccc(F)cc2)C(C(=O)c2ccc(F)cc2)C1` (stereo not given), for which the Potency entry was “inactive”. The value for `CCOP(=S)(OCC)Oc1cc(Cl)c(Br)cc1Cl` was “inactive”. The value for `Oc1cccc(Cl)c1` was “inactive”; that for `O=C(O)c1cccc(Cl)c1` was “inactive”; that for `COC(C)(C)CCC[C@H](C)C/C=C/C(C)=C/C(=O)OC(C)C` was “inactive”.

`CC(Oc1ccc(Oc2ncc(C(F)(F)F)cc2Cl)cc1)C(=O)O` (stereo not given): the Potency result was “inactive”. Turning to `CC(C)CCCCCCCOP(=O)(Oc1ccccc1)Oc1ccccc1`, the Potency entry was “inactive”. On to `Cc1cc(C)c(C(=O)P(=O)(C(=O)c2c(C)cc(C)cc2C)c2ccccc2)c(C)c1`, for which the Potency result was “inactive”. For `CCC1(C2=NCCN2)Cc2ccccc2O1` (stereo not given), the Potency result was “inactive”. As for `CCCC(Cn1cncn1)c1ccc(Cl)cc1Cl` (stereo not given), the Potency result was “inactive”. The value for `CC1=C(C(=O)Nc2ccccc2)S(=O)(=O)CCO1` was “inactive”; that for `OC(Cn1cncn1)(c1ccc(F)cc1)c1ccccc1F` (stereo not given) was “inactive”. Take `ClCCCCCCCl`: the Potency entry is “inactive”.

As for `CCNS(=O)(=O)C(F)(F)C(F)(F)C(F)(F)C(F)(F)C(F)(F)C(F)(F)C(F)(F)C(F)(F)F`, the Potency result was “inactive”. The value for `CCN(CCO)CCn1c(Cc2ccccc2)nc2c1c(=O)n(C)c(=O)n2C` was “inactive”; that for `C=CCC1(C(C)CC)C(=O)NC(=O)NC1=O` (stereo not given) was “inactive”; that for `COc1ccc2c(c1OC)CN1CCc3cc4c(cc3C1C2)OCO4` (stereo not given) was “inactive”. The value for `COC(=O)C(C)Oc1ccc(Oc2ccc(Cl)cc2Cl)cc1` (stereo not given) was “inactive”; that for `CCCCN(CCCC)C(=S)[S-].CCCCN(CCCC)C(=S)[S-].[Ni+2]` was “inactive”; that for `N#CNC#N` was “inactive”. Turning to `Clc1ccc2ccccc2c1`, the Potency entry was “inactive”. In the case of `Cc1ccc(C)c2ccccc12`, the Potency entry is “inactive”. `O=C(O)c1ccccc1C(=O)Nc1cccc2ccccc12`: the Potency entry was “inactive”. Regarding `CC(C)OC(=O)C(O)(c1ccc(Cl)cc1)c1ccc(Cl)cc1`, the Potency result was “inactive”.

Take `CC(C)(C)c1cc(O)ccc1O`: the Potency entry is “inactive”. `CCC#N`: the Potency entry was “inactive”.

With `CCOP(=S)(S)OCC`, the Potency result is “inactive”.

As to `[Cl][Sb]([Cl])[Cl]`, the Potency result was “inactive”. The value for `O=C1C(=O)c2cccc3cccc1c23` was “inactive”; that for `CCCCCCCC(=O)Cl` was “inactive”. The value for `CC(=O)NC1CCSC1=O` (stereo not given) was “inactive”. For the compound `N#CC(O)c1ccccc1` (stereo not given), the Potency entry is “inactive”. With `CC(C)(Cl)[N+](=O)[O-]`, the Potency entry was “inactive”. As to `CC(Cc1ccc2c(c1)OCO2)NO` (stereo not given), the Potency is 910 nM (active).

On to `Fc1ccc(C(OCCN2CCN(CCCc3ccccc3)CC2)c2ccc(F)cc2)cc1`, for which the Potency is 1300 nM (active).
